Experiments:
Experiment in all cases: phenotypically active (imaging signature differs from DMSO and reproducible) at any of 0.3-9 uM (binary (1 = active, 0 = inactive)); higher = active
Conditions in all cases: treatment time: 24 h
A549-ACTB-RAB5A = system: A549-ACTB-RAB5A
Summary of the method: (§1)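 Four wells per concentration (0.3, 1, 3 or 9 µM) were treated for 24 h in each of fifteen gene-edited reporter lines from A549, HepG2 and WPMY1 cells, then imaged live. After normalising live-cell features to solvent control wells, deviation was defined as ≥3 of 4 wells lying past the 95th percentile of control Euclidean distances. Reproducibility was defined as a median replicate Pearson correlation above the 95th percentile of non-replicates. Both had to hold for phenotypic activity.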

A549-CANX-COX4 = system: A549-CANX-COX4
Summary of the method: as §1

A549-GM130-SQSTM1 = system: A549-GM130-SQSTM1
Summary of the method: as §1

A549-TP53BP1-CLTA = system: A549-TP53BP1-CLTA
Summary of the method: as §1

A549-TUBA1B-RELA = system: A549-TUBA1B-RELA
Summary of the method: as §1

HepG2-ACTB-RAB5A = system: HepG2-ACTB-RAB5A
Summary of the method: as §1

HepG2-CANX-COX4 = system: HepG2-CANX-COX4
Summary of the method: as §1

HepG2-GM130-SQSTM1 = system: HepG2-GM130-SQSTM1
Summary of the method: as §1

HepG2-TP53BP1-CLTA = system: HepG2-TP53BP1-CLTA
Summary of the method: as §1

HepG2-TUBA1B-RELA = system: HepG2-TUBA1B-RELA
Summary of the method: as §1

WPMY1-ACTB-RAB5A = system: WPMY1-ACTB-RAB5A
Summary of the method: as §1

WPMY1-CANX-COX4 = system: WPMY1-CANX-COX4
Summary of the method: as §1

WPMY1-GM130-SQSTM1 = system: WPMY1-GM130-SQSTM1
Summary of the method: as §1

WPMY1-TP53BP1-CLTA = system: WPMY1-TP53BP1-CLTA
Summary of the method: as §1

WPMY1-TUBA1B-RELA = system: WPMY1-TUBA1B-RELA
Summary of the method: as §1

Measured: phenotypically active

O=C(NCC1CCCCN1)c1cc(OCC(F)(F)F)ccc1OCC(F)(F)F (stereo not given) [flecainide]
inactive: A549-ACTB-RAB5A 0 | A549-CANX-COX4 0 | A549-GM130-SQSTM1 0 | A549-TP53BP1-CLTA 0 | A549-TUBA1B-RELA 0 | HepG2-ACTB-RAB5A 0 | HepG2-CANX-COX4 0 | HepG2-GM130-SQSTM1 0 | HepG2-TP53BP1-CLTA 0 | HepG2-TUBA1B-RELA 0 | WPMY1-ACTB-RAB5A 0 | WPMY1-CANX-COX4 0 | WPMY1-GM130-SQSTM1 0 | WPMY1-TP53BP1-CLTA 0 | WPMY1-TUBA1B-RELA 0

CNC[C@H](O)c1ccc(O)c(O)c1 [epinephrine]
inactive: A549-ACTB-RAB5A 0 | A549-CANX-COX4 0 | A549-GM130-SQSTM1 0 | A549-TP53BP1-CLTA 0 | A549-TUBA1B-RELA 0 | HepG2-ACTB-RAB5A 0 | HepG2-CANX-COX4 0 | HepG2-GM130-SQSTM1 0 | HepG2-TP53BP1-CLTA 0 | HepG2-TUBA1B-RELA 0 | WPMY1-ACTB-RAB5A 0 | WPMY1-CANX-COX4 0 | WPMY1-GM130-SQSTM1 0 | WPMY1-TP53BP1-CLTA 0 | WPMY1-TUBA1B-RELA 0

Fc1ccc(-c2c3cccc(C(F)(F)F)c3nn2Cc2ccc(F)cc2Cl)cc1
inactive: A549-ACTB-RAB5A 0 | A549-CANX-COX4 0 | A549-GM130-SQSTM1 0 | A549-TP53BP1-CLTA 0 | A549-TUBA1B-RELA 0 | HepG2-ACTB-RAB5A 0 | HepG2-CANX-COX4 0 | HepG2-GM130-SQSTM1 0 | HepG2-TP53BP1-CLTA 0 | HepG2-TUBA1B-RELA 0 | WPMY1-ACTB-RAB5A 0 | WPMY1-CANX-COX4 0 | WPMY1-GM130-SQSTM1 0 | WPMY1-TP53BP1-CLTA 0 | WPMY1-TUBA1B-RELA 0

Cn1nnc2c(C(N)=O)ncn2c1=O [temozolomide]
inactive: A549-ACTB-RAB5A 0 | A549-CANX-COX4 0 | A549-GM130-SQSTM1 0 | A549-TP53BP1-CLTA 0 | A549-TUBA1B-RELA 0 | HepG2-ACTB-RAB5A 0 | HepG2-CANX-COX4 0 | HepG2-GM130-SQSTM1 0 | HepG2-TP53BP1-CLTA 0 | HepG2-TUBA1B-RELA 0 | WPMY1-ACTB-RAB5A 0 | WPMY1-CANX-COX4 0 | WPMY1-GM130-SQSTM1 0 | WPMY1-TP53BP1-CLTA 0 | WPMY1-TUBA1B-RELA 0

CCOC(=O)C1=C(C)NC(=S)N[C@H]1c1cccc(O)c1 [Monastrol]
inactive: A549-ACTB-RAB5A 0 | A549-CANX-COX4 0 | A549-GM130-SQSTM1 0 | A549-TP53BP1-CLTA 0 | A549-TUBA1B-RELA 0 | HepG2-ACTB-RAB5A 0 | HepG2-CANX-COX4 0 | HepG2-GM130-SQSTM1 0 | HepG2-TP53BP1-CLTA 0 | HepG2-TUBA1B-RELA 0 | WPMY1-ACTB-RAB5A 0 | WPMY1-CANX-COX4 0 | WPMY1-GM130-SQSTM1 0 | WPMY1-TP53BP1-CLTA 0 | WPMY1-TUBA1B-RELA 0

CC(C)(C)NS(=O)(=O)c1cncc(-c2cc(F)c3nc(N)nn3c2)c1
inactive: A549-ACTB-RAB5A 0 | A549-CANX-COX4 0 | A549-GM130-SQSTM1 0 | A549-TP53BP1-CLTA 0 | A549-TUBA1B-RELA 0 | HepG2-ACTB-RAB5A 0 | HepG2-CANX-COX4 0 | HepG2-GM130-SQSTM1 0 | HepG2-TP53BP1-CLTA 0 | HepG2-TUBA1B-RELA 0 | WPMY1-ACTB-RAB5A 0 | WPMY1-CANX-COX4 0 | WPMY1-GM130-SQSTM1 0 | WPMY1-TP53BP1-CLTA 0 | WPMY1-TUBA1B-RELA 0

CC(=O)CCCCn1c(=O)c2c(ncn2C)n(C)c1=O [Pentoxifylline]
inactive: A549-ACTB-RAB5A 0 | A549-CANX-COX4 0 | A549-GM130-SQSTM1 0 | A549-TP53BP1-CLTA 0 | A549-TUBA1B-RELA 0 | HepG2-ACTB-RAB5A 0 | HepG2-CANX-COX4 0 | HepG2-GM130-SQSTM1 0 | HepG2-TP53BP1-CLTA 0 | HepG2-TUBA1B-RELA 0 | WPMY1-ACTB-RAB5A 0 | WPMY1-CANX-COX4 0 | WPMY1-GM130-SQSTM1 0 | WPMY1-TP53BP1-CLTA 0 | WPMY1-TUBA1B-RELA 0

Cn1c(=O)c2[nH]cnc2n(C)c1=O [Aminophylline]
inactive: A549-ACTB-RAB5A 0 | A549-CANX-COX4 0 | A549-GM130-SQSTM1 0 | A549-TP53BP1-CLTA 0 | A549-TUBA1B-RELA 0 | HepG2-ACTB-RAB5A 0 | HepG2-CANX-COX4 0 | HepG2-GM130-SQSTM1 0 | HepG2-TP53BP1-CLTA 0 | HepG2-TUBA1B-RELA 0 | WPMY1-ACTB-RAB5A 0 | WPMY1-CANX-COX4 0 | WPMY1-GM130-SQSTM1 0 | WPMY1-TP53BP1-CLTA 0 | WPMY1-TUBA1B-RELA 0

Cc1nc(=O)c2c([nH]1)CCSC2
inactive: A549-ACTB-RAB5A 0 | A549-CANX-COX4 0 | A549-GM130-SQSTM1 0 | A549-TP53BP1-CLTA 0 | A549-TUBA1B-RELA 0 | HepG2-ACTB-RAB5A 0 | HepG2-CANX-COX4 0 | HepG2-GM130-SQSTM1 0 | HepG2-TP53BP1-CLTA 0 | HepG2-TUBA1B-RELA 0 | WPMY1-ACTB-RAB5A 0 | WPMY1-CANX-COX4 0 | WPMY1-GM130-SQSTM1 0 | WPMY1-TP53BP1-CLTA 0 | WPMY1-TUBA1B-RELA 0

CCCNC(C)C(=O)Nc1c(C)csc1C(=O)OC (stereo not given) [articaine]
inactive: A549-ACTB-RAB5A 0 | A549-CANX-COX4 0 | A549-GM130-SQSTM1 0 | A549-TP53BP1-CLTA 0 | A549-TUBA1B-RELA 0 | HepG2-ACTB-RAB5A 0 | HepG2-CANX-COX4 0 | HepG2-GM130-SQSTM1 0 | HepG2-TP53BP1-CLTA 0 | HepG2-TUBA1B-RELA 0 | WPMY1-ACTB-RAB5A 0 | WPMY1-CANX-COX4 0 | WPMY1-GM130-SQSTM1 0 | WPMY1-TP53BP1-CLTA 0 | WPMY1-TUBA1B-RELA 0

Cc1c(F)cc(C(=O)NC2CC2)cc1-c1ccc(C(=O)NCC(C)(C)C)cn1 [losmapimod]
inactive: A549-ACTB-RAB5A 0 | A549-CANX-COX4 0 | A549-GM130-SQSTM1 0 | A549-TP53BP1-CLTA 0 | A549-TUBA1B-RELA 0 | HepG2-ACTB-RAB5A 0 | HepG2-CANX-COX4 0 | HepG2-GM130-SQSTM1 0 | HepG2-TP53BP1-CLTA 0 | HepG2-TUBA1B-RELA 0 | WPMY1-ACTB-RAB5A 0 | WPMY1-CANX-COX4 0 | WPMY1-GM130-SQSTM1 0 | WPMY1-TP53BP1-CLTA 0 | WPMY1-TUBA1B-RELA 0

OC[C@H]1O[C@@H](Oc2ccc(O)cc2)[C@H](O)[C@@H](O)[C@@H]1O [Arbutin]
inactive: A549-ACTB-RAB5A 0 | A549-CANX-COX4 0 | A549-GM130-SQSTM1 0 | A549-TP53BP1-CLTA 0 | A549-TUBA1B-RELA 0 | HepG2-ACTB-RAB5A 0 | HepG2-CANX-COX4 0 | HepG2-GM130-SQSTM1 0 | HepG2-TP53BP1-CLTA 0 | HepG2-TUBA1B-RELA 0 | WPMY1-ACTB-RAB5A 0 | WPMY1-CANX-COX4 0 | WPMY1-GM130-SQSTM1 0 | WPMY1-TP53BP1-CLTA 0 | WPMY1-TUBA1B-RELA 0

Source: the supplement of paper PMC7411054
